Shown are actives, neighbours in structure and some others; about 7.9% of the full set was active somewhere.
FMDV inh: antivirals against foot and mouth disease virus | FMDV antiviral cell-based qHTS | Potency, µM (titrated, usually from 57.9 µM), for inactives: at the top dose activity change, negative = inhibition, most hits filed as inhibitors | actives 1.2% (n = 410,000) | AID 1159524; calls by dose curve; tested in HEK293T cells; also: read-out not given here; potency is read from the fitted curve at half-maximal effect; nearly all actives have a fitted effect of over 45% in size
HCMV inh: inhibitors of human cytomegalovirus. HFF cells, HCMV-luciferase reporter, 72 h; stronger effect = lower value. actives 4.5% (n = 410,000). activity change, negative = inhibition, % at 57.5 µM; in the data active = activity change below about -60%; inconclusive = no clear call, values can overlap the other calls; inactive = above about -39%
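Two-dose cell screen: HFF monolayers treated with compounds and infected with luciferase-expressing HCMV at 1 PFU/cell, 72 h at 37C, then lysed for luciferase measurement.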
HCV inhibitor: blocks hepatitis C virus; Huh7.5.1 HCVcc-Cre infection, luciferase reporter, 44 h; Potency, µM (series often up to 41.8 µM), for inactives: at the top dose activity change, negative = inhibition, most hits filed as inhibitors; actives 3.4% (n = 340,000); AID 651820; active = well fitted inhibition curve with a large enough effect; inconclusive = small, poorly fitted or top-dose-only effect, or another doubt; inactive = no such curve, though single readings can be large or run the other way; also: potency is read from the fitted curve at half-maximal effect
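1,000 cells/well; 4 h culture; + compound; + HCVcc-Cre (~0.5 moi); 44 h; luciferase substrate, RT 15 min; read 15 sec.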
Lassa entry inh: inhibitors of Lassa virus binding or cell entry; Lassa virus pseudotype entry inhibition, cell reporter; Potency, µM (highest dose often 37.9 µM), without a hit: top-dose activity change, negative = inhibition, usual class: inhibitors; actives 1.2% (n = 300,000); AID 540256; calls by dose curve; tested in HEK293 cells; also: potency is read from the fitted curve at half-maximal effect; nearly all actives have a fitted effect of over 50% in size
Marburg entry inh: inhibitors of Marburg virus binding or cell entry | Marburg virus pseudotyped entry inhibition, cell reporter | Potency, µM (highest dose often 37.8 µM), for the others: at the highest dose activity change, negative = inhibition, actives largely listed as inhibitors | actives 1.8% (n = 300,000); calls by dose curve; tested in HEK293 cells; also: potency is read from the fitted curve at half-maximal effect
Starred values were filed as active, the others as inactive; ? = inconclusive; . = not tested or not shown; ! = not active in a repeat; [ ] = dose if it differs, or a comment. % is scaled to controls: 0 for no effect and ±100 for the full control effect.

SMILES	FMDV inh	HCMV inh	HCV inhibitor	Lassa entry inh	Marburg entry inh
O=C(c1ccncc1)N1CCN(c2cc(-c3ccccc3)nc3cc(-c4cccc(Cl)c4)nn23)CC1	28µM*	6	.	.	.
O=C(NCc1cccnc1)c1ccc(COc2ccccc2Br)cc1	?	-76*	?	?	?
COc1ccccc1NC(=O)CSc1cn(CC(=O)N2CCCC2)c2ccccc12	-2%	1	.	12%[46.1 µM]	.
Cn1c(=O)c(C(=O)COC(=O)c2cc(C3CC3)nc3ccccc23)c(N)n(Cc2ccccc2)c1=O	?	6	3.5µM*	-8%	-25%
O=C1NC(c2cccc3ccccc23)Nc2ccc(Cl)cc21 (stereo not drawn)	0%	-73*	-24%	?	?
COc1ccc(N=C2NC(=O)/C(=C/C=C/c3ccccc3)S2)cc1	-1%	-40	?	1µM*	-9%
CNc1ccccc1C(=O)OC(C)C(=O)Nc1ccc(Cl)cn1 (stereo not drawn)	-7%	-98*	?	10%	1%
Cn1c(CSCc2ccc(Cl)c(Cl)c2)n[nH]c1=S	?	-67*	-1%	?	11%
CCOc1ccc(CCNC(=O)CS(=O)Cc2nc(-c3ccc(OC)c(OC)c3)oc2C)cc1OCC (stereo not drawn)	-2%	-4	?	.	.
Cc1ccccc1-n1c(SCC(=O)N/N=C/c2c(C)nn(-c3ccccc3)c2C)nc2ccccc2c1=O	-23%	0	?	?	7.3µM*
CCCn1c2c(c(=N)c3c1CCC3)CCC2	?	-74*	?	-7%	?
COc1ccc(Cl)cc1NC(=O)CN(C)C(C)C(=O)NCC1CCCCC1 (stereo not drawn)	-22%	-31	-24%	-1%	?
CCCCCCCC1Cc2ccccc2C(C(C(=O)OC)C(=O)OC)N1C(=O)OC (stereo not drawn)	.	.	.	?	-2%[14.2 µM]
CCOc1ccc(Nc2oc(-c3ccc(COc4ccc(OC)cc4)o3)nc2C#N)cc1	-20%	-81*	.	-2%[46.1 µM]	-25%[46.1 µM]
CC(C)[C@H](CO)Nc1nc(NCc2ccc(S(N)(=O)=O)cc2)c2ncn(C(C)C)c2n1	-29%	-96*	?	.	.
O=c1c2c3c(sc2n(CCN2CCCC2)c(=O)n1Cc1ccco1)CCCCC3	-4%	-21	10µM*	?	?
CCN(c1ccccc1)S(=O)(=O)c1ccc(OC)c(NC(=O)C2CC2)c1	-8%	-10	-23%	.	.
Cc1ccc(C)c(N2CCN(c3nc4ccccc4c4nc(CCn5nc(C)cc5C)nn34)CC2)c1	-20%	-30	.	.	9%[46.1 µM]
CCOC(=O)c1cccn1C1C(=O)N(Cc2ccc(C(F)(F)F)cc2)c2ccc(F)cc21 (stereo not drawn)	.	0	.	.	.
COc1ccc(C(=O)/C=C/Sc2nc3ccccc3o2)cc1	?	-105*	?	-2%[46.1 µM]	?
O=C(Nc1ccccc1)N1CCc2c([nH]c3ccccc23)C1C(F)(F)F (stereo not drawn)	-11%	6	?	?	?
CCOC(=O)[C@]12Cc3ccccc3[C@H]1N(C(C)C)C(=O)c1ccccc12	18µM*	-105*	.	.	.
S=C(c1ccc(Cl)cc1)N1CCN(Cc2ccccc2)CC1	0%	?	-22%	-19%[46.1 µM]	-1%[46.1 µM]
COc1ccc(C(=O)/C=C/c2ccc(OC)c(CN3CCOCC3)c2)cc1	14µM*	-77*	11%	?	?
CCNC(=O)NC(=O)COC(=O)c1ccccc1SCC(=O)NC(=O)NCC	-73%	125	4%	?	14µM*
SMILES	FMDV inh	HCMV inh	HCV inhibitor	Lassa entry inh	Marburg entry inh
O=C(Nc1cccc(Cl)c1)c1ccc(F)c(S(=O)(=O)NCc2ccc3c(c2)OCO3)c1	-19%	-30	-26%	?	?
Cc1nn(-c2ccccc2)c(Cl)c1C(=O)NCC(=O)O	-2%	-9	11%	3%	0%
S=C(NCc1ccco1)Nc1ccc(Oc2ccc(Cl)cc2)cc1	-6%	-60*	9%	-6%	-20%[46.1 µM]
COc1ccc(C(=O)Nc2ccc3nc(SCC(=O)N(C)c4ccccc4)sc3c2)cc1	35µM*	-74*	.	?	?
COC(=O)c1c(NC(=O)c2nc3nc(C)cc(C(F)F)n3n2)sc2c1CCC2	16%	-27	10µM*	-3%	-14%
O=C(Nc1cccc(N2CCC(NCc3cnn(-c4cccc(F)c4)c3)CC2)c1)c1ccncc1	-30%	.	.	.	.
O=C(NCc1ccccn1)C1CCN(S(=O)(=O)c2cc(Cl)ccc2Cl)CC1	-11%	-62*	?	-21%	16%
CCC(=O)NC(c1ccco1)c1cc(Cl)c2ccccc2c1O (stereo not drawn)	-12%	?	.	.	.
Cc1ccccc1C(=O)c1ccc2c(c1)n(C)c(=O)n2C	-20%	77	-29%	-12%	?
CN(O)/C=N/C(=S)Nc1ccc(Cl)cc1Cl	15%	?	-4%	.	.
CCn1cc(CN2CCC(C(=O)Nc3ccc(Oc4ccccc4F)cc3)CC2)c(C)n1	?	-35	2.8µM*	-24%	?
Nc1nc(-c2cc(O)ccc2[N+](=O)[O-])cc(-c2ccccc2)c1[N+](=O)[O-]	-24%	-69*	?	-21%[46.1 µM]	-7%[46.1 µM]
COc1ccc(Cl)cc1NC(=O)COC(=O)CCCC1=NS(=O)(=O)c2ccccc2N1	3%	17	?	19%[46.1 µM]	5%[46.1 µM]
Cc1cc(NC(=O)Nc2nnc(N3CCCCCC3)s2)ccc1Br	7%	4	.	13%[46.1 µM]	?
CS(=O)(=O)N1CCC(C(=O)Nc2cc(Cl)c(Cl)cc2Cl)CC1	-4%	-32	12%	13%[46.1 µM]	-18%[46.1 µM]
Cc1cc(=O)oc2cc(OCC(=O)N3CCC(C(N)=O)CC3)ccc12	-10%	42	?	.	.
CC(C)CNC(=O)C(=O)Nc1c2c(nn1-c1ccc(Cl)cc1)CSC2	2%	-21	.	9%[46.1 µM]	.
Cc1ccc(Cn2nnc3c(=O)n(CC(=O)N4CCN(c5ccccc5)CC4)cnc32)cc1	.	-65*	-30%	-2%	-1%
Cc1ccc(/C=C/C(=O)c2ccc([N+](=O)[O-])o2)cc1	?	-79*	0.56µM*	.	.
O=C(c1ccccc1C(F)(F)F)N1CC2ON=C(c3c(F)cccc3Cl)C2C1 (stereo not drawn)	.	-1	.	.	.
